Source: PubChem BioAssay (NCI)
Compounds without any hit were thinned out: in the full panel of roughly 83,000, 20% have a hit.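 In brief: 96-well plates, 48 h treatment, single concentration, percent growth endpoint.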 Unmarked numbers belong to inactive results. The source made the active and inactive calls. How the source made its calls: active means growth percent below 10; inactive means the rest.

Key:
Assay in all cases: NCI-60 one-dose screen, 48 h (100 = growth as untreated, 0 = no growth, -100 = all killed)
Conditions in all cases: 10 µM unless noted
[1] = tested on: NCI-H23 lung
[2] = tested on: NCI-H226 lung
[3] = tested on: NCI-H322M lung
[4] = tested on: HOP-62 NSCLC
[5] = tested on: NCI-H460 lung
[6] = tested on: HOP-92 NSCLC
[7] = tested on: NCI-H522 lung
[8] = tested on: A549/ATCC NSCLC
[9] = tested on: 786-0 renal
[10] = tested on: COLO 205 colon
[11] = tested on: DU-145 prostate
[12] = tested on: MALME-3M melanoma
[13] = tested on: MDA-MB-231 breast
[14] = tested on: RXF 393 renal
[15] = tested on: SF-268 CNS
[16] = tested on: SF-539 CNS
[17] = tested on: UACC-257 melanoma
[18] = tested on: M14 melanoma
[19] = tested on: SF-295 CNS
[20] = tested on: K-562 leukemia

Row | Structure (SMILES) | growth [1] [%] | growth [2] | growth [3] [%] | growth [4] | growth [5] | growth [6] | growth [7] | growth [8] | growth [9] | growth [10] | growth [11] | growth [12] | growth [13] | growth [14] | growth [15] [%] | growth [16] | growth [17] | growth [18] | growth [19] | growth [20]
1 | COc1ccc2c(c1)CCCC21C(=O)Nc2c(Cl)cccc21 (stereo unspecified) | 86 | 85.9% | 88.1 | 55.7% | 94.4% | 72.3% | 27.7% | 68.7% | 78.9% | 80.6% | 93% | 63.3% | 77.4% | 86.5% | 75.8 | 73.3% | 83.8% | 38.8% |  | 
2 | CCOc1cccc(/C=N/NC(=O)c2ccc(Nc3ccnc(C(F)(F)F)c3)cc2)c1O | 28.2 | -16.7% (active) | 22.3 | -9.17% (active) | -3.48% (active) | 18.2% | 2.45% (active) | 17.8% | 3.12% (active) | -9.24% (active) | 29.8% | 19.9% | 27.4% | 22% | 22.7 | 0.3% (active) | 12.4% | -20.3% (active) | 8.46% (active) | 
3 | CCCCCNCCCCCNc1cc(OC)cc2cccnc12 | 90.7 | 94% | 89.4 | 79.1% | 95.9% | 9.38% (active) | 89.6% | 96.1% | 83.1% | 63.6% | 104% | 60.2% | 88.8% | 68.3% | 95.6 | 87.8% | 101% | 87.3% |  | 
4 | Fc1ccc(-c2nnc(N3CCOCC3)c3ccccc23)cc1 | 111 | 97.2% | 94.2 | 97.1% | 103% | 103% | 101% | 102% | 105% | 89.6% | 104% | 82.9% | 107% |  | 103 | 99.2% | 94.7% | 93.9% |  | 99%
5 | Nc1c(C(=O)c2ccc(Br)cc2)sc2nc3c(cc12)CCCC3 | 97.4 | 92.2% | 101 | 98.6% | 103% | 89.2% | 43.1% | 96.8% | 98.2% | 104% | 92.4% | 82.6% | 91% | 62.5% | 101 | 92% | 91.9% | 82.7% | 98.2% | 
6 | O=C1OCC2=C1C(c1cccc(Br)c1)c1cc3c(cc1N2CCO)OCCO3 (stereo unspecified) | 27.5 | -4.52% (active) | 35 | 28.7% | 0.468% (active) | 25.2% | -11.5% (active) | 13.5% | 21.8% | -24.5% (active) | -30.9% (active) |  | -21.5% (active) | 38.2% | 19 | 0.257% (active) | 49% | 14.6% | -4.99% (active) | 17.5%
7 | O=C(Cc1ccc(Nc2ccnc(C(F)(F)F)c2)cc1)N/N=C/c1ccccc1O | 37.7 | 51.4% | 32 | -9.42% (active) | 3.37% (active) | 75.8% | 22.5% | 36.2% | 6.73% (active) | 14% | 39.3% | 38.8% | 27.9% | 49% | 28.6 | 24.1% | 34.7% | 8.64% (active) | 30% | 
8 | O=C1OCC2=C1C(c1ccc(Cl)c(Cl)c1)c1cc3c(cc1N2CCO)CCC3 (stereo unspecified) | 31.5 | 24% | 42 | 38.9% | 5.49% (active) | 82% | -14.8% (active) | 21.6% | 27.5% | 6.1% (active) | 7.85% (active) |  | 8.3% (active) | 21% | 44.3 | -10.2% (active) | 60.2% | 12.1% | -9.42% (active) | 19.7%
9 | O=C(Nc1ccc2ncnc(Nc3ccc(F)c(Cl)c3)c2c1)c1cccs1 | 81.6 | 58.1% | 19.3 | 72.7% | 39.6% | 38% | 31.4% | 43.3% | 14.8% | 106% |  | 66.4% | 43.4% | -3.16% (active) |  | 63.5% | 101% | 65% | 46.4% | 49.9%
10 | CCCCC(CCc1ccccn1)C(=O)c1ccccc1 (stereo unspecified) | 98.8 | 118% | 103 | 106% | 112% | 94.9% | 131% | 111% | 110% | 112% |  | 119% | 104% | 109% | 122 | 107% | 123% | 108% | 104% | 116%
11 | CC(C)(C)NC(=O)C(OC(=O)C1CCc2cc(F)ccc2O1)c1ccccc1Cl (stereo unspecified) | 93.5 | 95.6% | 95.6 | 94.4% | 104% | 89% | 82.4% | 98.6% | 100% | 130% |  | 94.4% | 92.4% | 96.3% |  | 108% | 106% | 94.9% | 95.4% | 103%
12 | COc1cc(/C=C2\C(=O)Nc3ccc(N(C)C)cc32)cc(OC)c1OC | 26.8 | 25.8% | 37.6 | 45.5% | 6.86% (active) | 33.2% | 23.8% | -3.78% (active) | 28.4% | 28% |  | 37.2% | 24.3% | -45% (active) |  | 10.3% | -11% (active) | -3.91% (active) | 7.29% (active) | 21.8%
13 | Cc1nc2n[nH]c(N)c2nc1C | 102 | 99.9% | 93.1 | 104% | 111% | 100% | 93.9% | 99.2% | 105% | 109% | 119% | 105% | 120% | 119% |  | 103% | 96.8% | 125% | 105% | 
14 | COc1ccc(NC(=O)/C=C/c2ccc(NC(=O)N3CCCC3)cc2)cn1 | 105 | 96.6% | 106 | 104% | 105% | 103% | 95.9% | 100% | 109% |  | 106% | 96.8% | 97.5% | 109% | 101 | 97% | 103% | 103% | 99.8% | 99.4%
15 | O=C1C=CC(=O)N1c1cccc(N2C(=O)C=CC2=O)c1 | 98.7 | 111% | 116 | 114% | 119% | 94.9% | -73.1% (active) | 101% | 108% | -48.1% (active) |  | -36.4% (active) | 107% | -2.87% (active) | 108 | 104% | 96.8% | 98.8% | 102% | 104%
16 | COc1cc(-c2nc(-c3nc4cc(C(=O)c5ccccc5)ccc4[nH]3)cc3c2[nH]c2ccccc23)cc(OC)c1OC | 104 | 91.1% | 99.4 | 97.7% | 95.6% | 82.5% | 90.6% | 75.9% | 97.3% | 97.7% |  | 102% | 86.4% | 93.8% | 99.5 | 80.6% | 109% | 85.8% | 77.1% | 80.3%
17 | CC1CN(CCCOC(=O)Nc2ccc(Cl)cc2)CCN1C(C)(C)C (stereo unspecified) | 101 | 96.4% | 96.5 | 112% | 106% | 133% | 97.5% | 103% | 99.3% | 102% |  | 102% | 102% | 126% | 106 | 125% | 108% | 99.7% | 107% | 90.8%
18 | CN(C)c1ccc(Nc2c3ccccc3nc3ccccc23)cc1 | 16 | -38.3% (active) | 15.5 | 32.6% | -26.6% (active) | -7.43% (active) | 20.4% | 14.2% | 9.08% (active) | -51.7% (active) |  | -14% (active) | 43% | 21.6% | 27.7 | 17.5% | 18.3% | 18.5% | -7.58% (active) | 8.82% (active)
19 | COc1ccc2nc(NC(=O)/C(=C/c3cc(OC)c(OC)c(OC)c3)c3ccc(OC)c(OC)c3)sc2c1 | 93.2 | 80.2% | 82.5 | 87.8% | 111% | 74.3% | 78.1% | 85.6% | 100% | 104% | 106% | 98% | 68.8% | 107% | 99.9 | 102% | 97.2% | 104% |  | 
20 | CCOC(=O)NNc1cccc(Cl)c1 | 93.8 | 84.7% | 104 | 103% | 103% | 87.5% | 96.6% | 107% | 112% | 123% |  | 93.6% | 76.3% | 100% | 110 | 99.8% | 103% | 104% | 109% | 102%
21 | CCN(CC)C(Cl)=Nc1ccc(Cl)cc1 | 104 | 96.2% | 103 | 99.8% | 106% | 108% | 91.1% | 97.3% | 99.8% |  | 119% | 116% | 102% | 107% | 106 | 106% | 98.8% | 107% | 97.1% | 121%
